Our source for the composite z-score and z-score values is PubChem BioAssay.

The structures appear in SMILES notation. Active and inactive are the calls of the source.

Experiment [1] in a line: compounds binding Alexa647 anti-His antibody – biochemical, small-molecule microarray, 635 nm fluorescence, artefact control for SMM control protein annotation, primary screen (AID 1128).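 Note: score merges feature fluorescence with signal-to-noise for each printed compound spot.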 As to conditions: higher = more signal.
Experiment [2] relates to Human papillomavirus type 1a E7 protein (residues 1-88). The experiment can be described thus: HPV1a E7 small-molecule binders, primary screen, biochemical, small-molecule microarray, residues 1-88, 635 nm (AID 1129). As to conditions: small-molecule microarray binding, fluorescence 635 nm; higher = more signal.
The target in experiment [3] is Focal adhesion kinase 1 (Homo sapiens) (UniProt Q05397). The experiment in a line: PTK2 protein binding on printed compound slides – biochemical, small-molecule microarray, 635/667 nm fluorescence, BSA, DTT, primary screen (AID 1130).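 Note: composite of spot emission at 667 nm and signal to noise over triplicate slides.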 Particulars: 635 nm fluorescence, higher = more signal.
Experiment [4] deals with Fibrinogen (Alexa647-labelled). The experiment in a line: Alexa647-fibrinogen binding to printed small molecules – biochemical, small-molecule microarray, 635/667 nm fluorescence, artefact control for SMM control-protein annotation, profiling panel (AID 1131).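 Note: z-score merges 667 nm fluorescence with per-spot signal-to-noise over triplicate slides.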 Particulars: fibrinogen-A647 binding fluorescence, higher = more signal.
The target in experiment [5] is Follistatin (Homo sapiens) (UniProt P19883). The experiment can be described thus: FST protein binding to printed compounds – biochemical, small-molecule microarray, 635/667 nm fluorescence, primary screen (AID 1132). As to conditions: 635 nm fluorescence, higher = more signal.
Experiment [6] addresses Fibroblast growth factor 2 (Homo sapiens) (UniProt P09038). The experiment in a line: basic fibroblast growth factor binding to printed compounds – biochemical, small-molecule microarray, 635/667 nm fluorescence, primary screen (AID 1133). Particulars: FGF2, fluorescence 635/667, higher = more signal.
The nature of experiment [7]: JC-1 mitochondrial potential readout, lung cancer cells – cell-based, A549, JC-1 fluorescence, basal, 24 h, 100 nL, profiling panel (AID 1138).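 Note: A549 lung adenocarcinoma cells under basal conditions with no added stimulus; test concentration not given here.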 Particulars: higher = more signal.
Experiment [8] deals with Lefty1. The experiment can be described thus: Lefty1 protein binding to printed compounds – biochemical, small-molecule microarray, 635/667 nm fluorescence, primary screen (AID 1139). Particulars: fluorescence 635/667, higher = more signal.
The subject of experiment [9] is wheat germ agglutinin (Triticum aestivum), Alexa647-labelled. The experiment in a line: Alexa647-WGA lectin binding to printed small molecules – biochemical, small-molecule microarray, 635/667 nm fluorescence, artefact control for SMM control-protein annotation, profiling panel (AID 1140).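 Note: score merges 667 nm feature emission with signal to noise over triplicate slides.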 As to conditions: WGA-A647 binding, 635 nm fluorescence, higher = more signal.

Experiment [10] concerns the target Luciferin 4-monooxygenase (Photinus pyralis) (UniProt P08659). The experiment can be described thus: inhibition of purified Photinus pyralis luciferase – biochemical, luminescence, purified enzyme, 2006 set, primary screen (AID 1141).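 Note: cell-free assay with purified firefly luciferase at 100 ng per well in PBS; test concentration not given here.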 Particulars: purified firefly luciferase, SteadyGlo luminescence, 30 min; higher = more signal, called active from +8 up or from −8 down.

Experiment [11] concerns Wnt5a (protein binding on small-molecule microarray). The experiment can be described thus: small molecules binding Wnt5a protein – biophysical, small-molecule microarray, 635/667 nm fluorescence, primary screen (AID 1142).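 Note: fluorescence read at 667 nm with signal to noise per printed feature.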 As to conditions: 635 nm fluorescence, higher = more signal.
Experiment [12] in a line: ATP-based viability of Huh7 replicon cells – cell-based, CellTiter-Glo luminescence, basal, 48 h, cytotoxicity control for HCV replication inhibitor project, primary screen (AID 1143).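 Note: Huh7 hepatoma cells carrying a hepatitis C replication reporter with no stimulus; test concentration not given here.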 Particulars: higher = more signal, called active from +8 up or from −8 down.
Experiment [13] is described as follows: basal CRE-LacZ reporter activity in PC12 – cell-based, unstimulated, primary screen (AID 1145). As to conditions: no forskolin, luminescence, 4.5 h, higher = more signal, called active from +8 up or from −8 down.
Experiment [14] in a line: forskolin-driven CRE-LacZ activity in PC12 – cell-based, CRE-LacZ reporter, forskolin-stimulated, primary screen (AID 1146).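 Note: PC12 cells with 6xCRE LacZ reporter stimulated by forskolin 10 µM; beta-galactosidase reporter signal reflecting CREB driven transcription.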 Particulars: luminescence, 4.5 h, higher = more signal, called active from +8 up or from −8 down.
Experiment [15] has as its target Streptavidin (Streptomyces avidinii) (UniProt P22629). The experiment can be described thus: compounds binding control protein streptavidin – biophysical, small-molecule microarray, 635/667 nm fluorescence, artefact control for SMM compound annotation, primary screen (AID 1147).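 Note: signal reflects streptavidin binding to arrayed compounds as a control protein.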 As to conditions: higher = more signal.
A short description of experiment [16]: probe aInhba binding on compound microarray – biochemical, small-molecule microarray, 635/667 nm fluorescence, primary screen (AID 1148).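 Note: score merges 667nm spot fluorescence with signal-to-noise for antibody binding to printed compounds.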 Particulars: higher = more signal.
The target of experiment [17] is Torsin-1A (Homo sapiens) (UniProt O14656). The experiment can be described thus: TOR1A wild-type binding on microarray – cell lysate, small-molecule microarray, lysate, 635/667 nm, primary screen (AID 1149). As to conditions: COS7 hTOR1A-WT lysate, 635 nm fluorescence, higher = more signal.
The target is the same in experiment [18]. The experiment can be described thus: torsin A mutant lysate binding on microarrays – cell lysate, small-molecule microarray, COS7 lysate, 635/667 nm fluorescence, primary screen (AID 1150).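 Note: score pools 667 nm emission and signal to noise measuring lysate protein binding.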 As to conditions: COS7 hTOR1A mutant lysate, 635 nm fluorescence, higher = more signal.
Experiment [19] deals with Sonic hedgehog protein (Shh). The experiment in a line: Sonic hedgehog microarray binding compounds – biochemical, small-molecule microarray, 635/667 nm fluorescence, primary screen (AID 1151).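 Note: Shh protein binding to compounds spotted on small-molecule microarray slides; score combines spot fluorescence intensity with signal-to-noise across triplicate slides.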 Particulars: 635 nm fluorescence, higher = more signal.

Sequence of Follistatin (Homo sapiens) (P19883 whole entry, looked up): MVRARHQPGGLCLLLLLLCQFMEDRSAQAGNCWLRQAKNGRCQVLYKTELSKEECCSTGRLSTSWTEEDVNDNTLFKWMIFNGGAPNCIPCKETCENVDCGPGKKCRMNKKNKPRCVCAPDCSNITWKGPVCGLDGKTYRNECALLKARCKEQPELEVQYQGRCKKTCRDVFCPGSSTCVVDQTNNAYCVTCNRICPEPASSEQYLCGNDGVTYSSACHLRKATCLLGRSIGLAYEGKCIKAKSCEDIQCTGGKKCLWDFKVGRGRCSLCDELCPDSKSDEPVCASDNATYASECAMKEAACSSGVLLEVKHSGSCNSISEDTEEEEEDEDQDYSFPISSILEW
Sequence of Streptavidin (Streptomyces avidinii) (P22629 whole entry, looked up): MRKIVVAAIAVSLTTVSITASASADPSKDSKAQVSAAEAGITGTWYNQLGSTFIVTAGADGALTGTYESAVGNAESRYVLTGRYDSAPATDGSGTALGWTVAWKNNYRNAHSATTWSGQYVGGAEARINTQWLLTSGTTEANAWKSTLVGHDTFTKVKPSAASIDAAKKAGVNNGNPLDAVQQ
Sequence of Fibroblast growth factor 2 (Homo sapiens) (P09038 whole entry, looked up): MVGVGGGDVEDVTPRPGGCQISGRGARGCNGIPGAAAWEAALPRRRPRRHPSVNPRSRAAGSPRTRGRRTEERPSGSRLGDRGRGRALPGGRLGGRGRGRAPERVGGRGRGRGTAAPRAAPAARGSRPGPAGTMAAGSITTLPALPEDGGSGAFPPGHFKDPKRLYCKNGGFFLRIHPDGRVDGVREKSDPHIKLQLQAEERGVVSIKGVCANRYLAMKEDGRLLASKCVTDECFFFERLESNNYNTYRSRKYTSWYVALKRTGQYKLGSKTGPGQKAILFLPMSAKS
Sequence of Luciferin 4-monooxygenase (Photinus pyralis) (P08659 whole entry, looked up): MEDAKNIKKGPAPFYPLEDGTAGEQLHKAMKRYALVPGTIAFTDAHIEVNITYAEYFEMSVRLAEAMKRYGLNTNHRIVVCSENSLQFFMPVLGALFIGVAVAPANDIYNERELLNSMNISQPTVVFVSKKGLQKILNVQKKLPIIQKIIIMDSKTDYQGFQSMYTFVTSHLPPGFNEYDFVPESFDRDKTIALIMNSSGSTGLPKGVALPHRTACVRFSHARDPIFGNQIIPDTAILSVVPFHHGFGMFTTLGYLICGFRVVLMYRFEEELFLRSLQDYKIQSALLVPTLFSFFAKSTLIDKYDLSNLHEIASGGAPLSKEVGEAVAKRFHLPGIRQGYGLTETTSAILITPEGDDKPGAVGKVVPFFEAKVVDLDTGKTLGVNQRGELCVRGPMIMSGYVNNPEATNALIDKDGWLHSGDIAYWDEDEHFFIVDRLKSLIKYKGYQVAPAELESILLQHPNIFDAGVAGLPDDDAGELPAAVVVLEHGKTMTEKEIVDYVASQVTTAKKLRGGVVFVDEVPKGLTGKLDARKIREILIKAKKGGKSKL
Sequence of Torsin-1A (Homo sapiens) (O14656 whole entry, looked up): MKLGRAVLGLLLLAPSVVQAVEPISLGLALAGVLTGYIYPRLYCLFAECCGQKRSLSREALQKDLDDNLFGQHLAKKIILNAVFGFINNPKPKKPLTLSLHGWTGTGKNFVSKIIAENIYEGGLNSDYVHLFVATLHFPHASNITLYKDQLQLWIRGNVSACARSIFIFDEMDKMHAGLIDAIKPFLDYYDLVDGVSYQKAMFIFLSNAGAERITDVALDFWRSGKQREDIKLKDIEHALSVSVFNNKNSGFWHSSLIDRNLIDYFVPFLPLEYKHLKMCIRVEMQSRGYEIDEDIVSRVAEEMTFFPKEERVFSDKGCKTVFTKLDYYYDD
Sequence of Focal adhesion kinase 1 (Homo sapiens) (Q05397 whole entry, looked up): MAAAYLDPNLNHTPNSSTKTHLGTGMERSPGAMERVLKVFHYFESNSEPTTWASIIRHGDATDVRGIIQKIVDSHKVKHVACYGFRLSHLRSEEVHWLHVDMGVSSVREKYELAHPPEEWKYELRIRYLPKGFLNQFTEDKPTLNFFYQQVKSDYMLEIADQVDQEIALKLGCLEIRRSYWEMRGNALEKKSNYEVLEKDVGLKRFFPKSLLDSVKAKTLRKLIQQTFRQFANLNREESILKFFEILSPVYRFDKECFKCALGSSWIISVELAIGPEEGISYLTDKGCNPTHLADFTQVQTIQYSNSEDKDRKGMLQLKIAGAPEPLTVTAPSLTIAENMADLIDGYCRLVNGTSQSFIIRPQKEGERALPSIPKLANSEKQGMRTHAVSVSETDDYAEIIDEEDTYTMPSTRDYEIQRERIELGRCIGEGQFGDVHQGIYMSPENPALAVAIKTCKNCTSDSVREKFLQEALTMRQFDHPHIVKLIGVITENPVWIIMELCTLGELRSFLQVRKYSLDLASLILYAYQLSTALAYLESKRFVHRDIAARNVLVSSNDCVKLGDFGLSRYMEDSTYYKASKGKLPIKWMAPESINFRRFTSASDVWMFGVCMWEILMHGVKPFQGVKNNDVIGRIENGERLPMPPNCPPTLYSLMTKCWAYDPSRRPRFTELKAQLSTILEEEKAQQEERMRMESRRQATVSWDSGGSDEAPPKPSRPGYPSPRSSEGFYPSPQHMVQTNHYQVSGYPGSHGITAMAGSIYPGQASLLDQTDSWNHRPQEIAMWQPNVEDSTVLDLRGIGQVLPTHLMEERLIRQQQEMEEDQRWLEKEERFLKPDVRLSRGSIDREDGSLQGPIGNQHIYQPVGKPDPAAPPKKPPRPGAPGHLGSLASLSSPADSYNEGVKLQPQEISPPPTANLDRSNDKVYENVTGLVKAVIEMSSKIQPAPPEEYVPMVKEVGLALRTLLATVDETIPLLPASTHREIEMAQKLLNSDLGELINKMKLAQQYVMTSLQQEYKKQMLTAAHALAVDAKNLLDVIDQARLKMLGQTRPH

Take `COc1ccc([Si](C)(C)[C@H]2[C@H](CCO)O[C@@]3(C(=O)N(Cc4ccccc4)c4ccc(N5C(=O)c6cccc7cccc5c67)cc43)[C@@H]2C)cc1`: the composite z-score in [1] is 1.38; in experiment [2] it was -0.333; in experiment [3], 0.209; in [4], -0.603; in experiment [5], -0.357; in experiment [6], -0.751. The composite z-score in experiment [8] is -0.297; in experiment [9], 0.641; in [11], -0.234; in [15], -0.3; in [16], -0.0791; in [17], -0.144. For the same compound, the composite z-score in experiment [18] turned out to be 0.0743; in experiment [19], 0.145. Also, the z-score in [7] was 2.33; in [10] it was -1.84 (inactive); in [12], -5.81 (inactive); in experiment [13] it was 4.04 (inactive); in experiment [14], -1.36 (inactive).

Consider `O=C1c2ccccc2[C@](Cc2ccccc2I)(C(=O)NCc2ccccc2)[C@H](c2ccc(CO)cc2)N1Cc1ccccc1C(F)(F)F`, for which the composite z-score was -0.77 in [1]; -0.455 in experiment [2]; -0.328 in [3]; -0.373 in [4]; -1.2 in experiment [5]; -1.36 in [6]. Moreover, the composite z-score in [8] is -1.22; in experiment [9] it was -1.12; in experiment [11], -0.246; in [15] it was -0.409; in [16], -0.0313; in experiment [17] it was -0.635. Also, the composite z-score in experiment [18] was -0.162; in experiment [19], -0.197. In addition, the z-score in experiment [7] was 1.11; in experiment [10], -1.09 (inactive); in experiment [12], -2.5 (inactive); in [13], 0.0909 (inactive); in [14], -0.487 (inactive).

Regarding `[N-]=[N+]=Nc1ccccc1C[C@@]1(C(=O)N2CCOCC2)N=C(c2ccc(OCCCO)cc2)O[C@@H]1c1ccccc1N=[N+]=[N-]`, the composite z-score in experiment [1] is 2.48; in [2], 1.19; in experiment [3], 1.41; in experiment [4] it was 0.886; in experiment [5], 1.42; in [6], 0.667. Moreover, the composite z-score in experiment [8] was 0.0674; in experiment [9] it was 1.22; in [11], 0.372; in experiment [15], 0.955; in experiment [16] it was 0.0982; in experiment [17], 0.644. Further, the composite z-score in experiment [18] turned out to be 0.407; in experiment [19] it was 0.174. The z-score was 2.03 in experiment [7]; -3.69 (inactive) in [10]; -5.17 (inactive) in [12]; 2.75 (inactive) in [13]; -1.37 (inactive) in experiment [14].

Consider `CO[C@H]1COC(=O)CC=C[C@@H](C)COC(=O)[C@@H](C)NC(=O)CC=C[C@@H]1C`, for which the composite z-score in experiment [1] is -0.505; in experiment [2] it was -1.53; in experiment [3] it was -1.02; in experiment [4] it was -0.943; in experiment [5] it was 1.44; in experiment [6], 2.02. Further, the composite z-score in [8] was 1.73; in experiment [9] it was -0.673; in experiment [11] it was 0.272; in experiment [15] it was -0.697; in [16], -0.218; in experiment [17], 2.49. Besides, the values for the composite z-score in experiment [18] and in experiment [19] were 0.711 and 2.06, respectively. Further, the z-score is 1.15 in experiment [7]; -1.37 (inactive) in [10]; -3.48 (inactive) in experiment [12]; 0.608 (inactive) in [13]; -1.09 (inactive) in experiment [14].

Consider `C/C(=N\O)C(=O)NCCCCCNC(=O)OCc1ccccc1`, for which the composite z-score in experiment [1] is 0.443; in experiment [2], 0.783; in experiment [3], 0.317; in experiment [4] it was 0.825; in experiment [5], 0.7; in [6], 0.545. Further, the composite z-score in [8] is 0.93; in experiment [9], 0.3; in [11], 0.321; in [15], 1.24; in experiment [16] it was -0.0471; in experiment [17], 0.228. The composite z-score in experiment [18] was found to be 0.173; in experiment [19], 0.371. Besides, the z-score in [7] was 2.02; in experiment [10] it was -1.72 (inactive); in experiment [12] it was -0.564 (inactive); in experiment [13] it was 1.67 (inactive); in [14] it was -1.47 (inactive).
